MbtI inh – inhibitors of Mycobacterium tuberculosis siderophore enzyme MbtI; actives 0.89% (n = 100,000); inhibition, % (test concentration not listed); purified MbtI enzyme, fluorescence intensity read-out; in the data active means inhibition mostly above about 56%, no sharp cut-off; inactive means mostly below about 77%
PV pol inh – poliovirus RNA polymerase inhibition; P03300; % elongation, % (compound at 16.7 µg/mL); actives 0.66% (n = 150,000); AID 588519; poliovirus polymerase elongation, fluorescence polarization; active compounds read low; in the data active means % elongation below about 90%
Target sequence (P03300 1749-2209 limits assumed): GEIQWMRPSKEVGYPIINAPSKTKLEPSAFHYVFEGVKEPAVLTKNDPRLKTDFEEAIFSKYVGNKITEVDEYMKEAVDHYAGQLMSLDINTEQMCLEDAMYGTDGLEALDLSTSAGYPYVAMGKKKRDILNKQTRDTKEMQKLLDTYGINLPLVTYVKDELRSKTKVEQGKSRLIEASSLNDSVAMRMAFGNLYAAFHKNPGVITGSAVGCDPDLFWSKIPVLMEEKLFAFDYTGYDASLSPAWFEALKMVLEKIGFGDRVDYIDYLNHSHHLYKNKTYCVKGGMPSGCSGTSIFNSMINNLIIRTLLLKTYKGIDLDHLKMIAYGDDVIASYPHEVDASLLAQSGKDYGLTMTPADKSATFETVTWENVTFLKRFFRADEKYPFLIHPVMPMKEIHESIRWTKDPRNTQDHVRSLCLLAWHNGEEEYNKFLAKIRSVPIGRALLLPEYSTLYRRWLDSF
MenB inh – Mtb MenB enzyme inhibition; MenB enzyme assay, absorbance read-out; inhibition, % (no concentration beside the values); actives 0.43% (n = 100,000); AID 540299; in the data active means inhibition above about 21%, passing the limit was not always enough
AID504770 – growth inhibitors of E. coli YBA685 in a screen for V. cholerae RctB (chromosome II replication) inhibitors | E. coli YBA685 rctB-dependent plasmid, OD600 growth, 3 h; active compounds read low | z-score (concentration not given with the values) | actives 0.27% (n = 130,000); in the data active means z-score below about -2, passing the limit was not always enough
* marks the source's active call; other numbers are inactive results. Sampled rows, rich in hits. Any-hit rate of the full collection: about 1.5%.

How did CC(C)(C)Sc1ccc(C(=O)O)s1 do in these assays?
MbtI inh: 57*; AID504770: -0.3

What do the screens show for `CCOc1ccc([C@@H]2[C@H](C(=O)O)c3ccccc3C(=O)N2Cc2ccccc2)c(O)c1`?
MbtI inh: 3; PV pol inh: 69*; MenB inh: 9; AID504770: 0.3

Results for Clc1cc2c(cc1Cl)Nc1cc(Cl)c(Cl)cc1N2 ?
MbtI inh: 95*; PV pol inh: 100; MenB inh: 14; AID504770: -0.15

Results for NNC(=O)Cc1ccccc1 ?
MbtI inh: -5; PV pol inh: 103; MenB inh: -11; AID504770: 1.2

Results for CC(=O)Nc1ccc(O)c(C(=O)O)c1 ?
AID504770: -0.65

Results for Cc1ccc(C)n1-c1ccsc1C(=O)O ?
MbtI inh: -22; PV pol inh: 48*; MenB inh: -12; AID504770: -0.8

Results for CCOC(=O)c1c(-c2ccccc2)csc1NC(=O)c1cc(-c2ccc(Br)cc2)on1 ?
PV pol inh: 78*

How did COc1cccc(CN(C)C(=O)c2ccc3c(c2)NC(=O)CS3)c1 do in these assays?
MbtI inh: 2; PV pol inh: 99; MenB inh: -9; AID504770: -0.95

Results for Nc1nc(N)nc(-c2ccccc2)n1 ?
MbtI inh: -2; PV pol inh: 101; MenB inh: -9; AID504770: -1.2

How did CCCOc1ccc(/C=C/C(=O)Nc2sc(C)c(C)c2C(=O)OCC)cc1OC do in these assays?
PV pol inh: 73*

Results for Cc1c(C(=O)c2ccc(OC(F)F)cc2)oc2ccc(F)cc12 ?
MbtI inh: 5; PV pol inh: 101; MenB inh: -25; AID504770: 0.3

Results for O=S1(=O)N=C2CCCCCN2C(c2ccc(Br)cc2)N1 (stereo not given) ?
MbtI inh: -4; PV pol inh: 22*; MenB inh: 4; AID504770: -0.15

Results for COc1cccc(N2C(=O)CC(Sc3ccccc3N)C2=O)c1 (stereo not given) ?
AID504770: 1.4

How did O=C(NCC(=O)N1CCc2ccccc2C1)c1cccs1 do in these assays?
MbtI inh: -1; PV pol inh: 106; MenB inh: -18; AID504770: -0.45

What do the screens show for `Cc1noc(C)c1CSc1nc2cc(C(=O)O)ccc2c(=O)n1Cc1ccccc1`?
MbtI inh: 5; MenB inh: -11; AID504770: -1.1

What do the screens show for `CCN(Cc1ccccc1)C(=O)C1(S(=O)(=O)c2ccc(C)cc2)CC1`?
AID504770: 2.2

How did CCOC(=O)N1CCN(Cn2c(=S)sc3ccccc32)CC1 do in these assays?
MbtI inh: 89*; PV pol inh: 107; MenB inh: -37; AID504770: -0.55

What do the screens show for `O=C(NC1CCN(c2nc(-c3ccccc3)cs2)CC1)c1cccs1`?
MbtI inh: -2; PV pol inh: 105; MenB inh: -72; AID504770: 1.2

How did CC(C)(C)C1=CC(C(C#N)C#N)c2ccccc2O1 (stereo not given) do in these assays?
MbtI inh: -15; PV pol inh: 100; AID504770: -2.1*

What do the screens show for `Cc1ccc(CC(=S)N2CCOCC2)cc1`?
MbtI inh: 69*; PV pol inh: 96; MenB inh: 2; AID504770: -0.25

How did Cc1cnc(C(=O)N(CC(=O)Nc2cccc(C)c2C)CC2CCCO2)cn1 (stereo not given) do in these assays?
MbtI inh: -5; PV pol inh: 101; MenB inh: -11; AID504770: 0.15

How did CCOc1ccc(/C=C/C(=O)Nc2sc3c(c2C(=O)OC)C(C(=O)OC)CC3)cc1 (stereo not given) do in these assays?
PV pol inh: 79*

What do the screens show for `CCOC(=O)c1c(C)[nH]c(C)c1S(=O)(=O)N1CCc2ccccc21`?
MbtI inh: -8; PV pol inh: 106; MenB inh: -40; AID504770: 0.8

Results for CCc1ccccc1Nc1nc(N)nc(COC(=O)Cn2cc(C(F)(F)F)ccc2=O)n1 ?
MbtI inh: -10; PV pol inh: 103; MenB inh: -5; AID504770: -0.65

What do the screens show for `O=C1C=CC(=NSc2ccccc2)C=C1`?
MbtI inh: 23; PV pol inh: 103; MenB inh: -21; AID504770: 0.25

What do the screens show for `CC(C)CCNC(=O)Nc1cn(C)c(=O)c2ccccc12`?
MbtI inh: -22; PV pol inh: 100; MenB inh: -25; AID504770: -0.45

Results for COc1ccc(C(=O)n2c3c(c(=O)n2-c2ccccc2)Cc2ccc(OC)cc2O3)cc1 ?
MbtI inh: 0; PV pol inh: 101; MenB inh: 54*; AID504770: 0.15

How did COc1ccc2c(c1)cc1n2CCN=C1N do in these assays?
PV pol inh: 89*; MenB inh: -5; AID504770: -1.3

How did CCCCN(CC)CCCNC(=O)c1cc2c(-c3ccc(OC)c(OC)c3)nn(C)c2s1 do in these assays?
PV pol inh: 80*

How did COc1cc2c(cc1OC)C1=C(C#N)CCC(=NC(=O)c3ccccc3F)N1CC2 do in these assays?
MbtI inh: 7; PV pol inh: 102; MenB inh: -2; AID504770: -1.1

Results for CCCCn1c(Cc2ccccc2)nnc1SCC(=O)NC ?
MbtI inh: -5; PV pol inh: 102; MenB inh: 11; AID504770: -0.25

Results for O=c1cc(NCCc2ccccc2)c2ccccc2o1 ?
MbtI inh: 22; PV pol inh: 103; MenB inh: 33*; AID504770: 2.3

How did COC(=O)/C=C/S(=O)(=O)c1ccc(NC(C)=O)cc1 do in these assays?
MbtI inh: 67*; PV pol inh: 104; MenB inh: -12; AID504770: -1.1

How did O=C1c2ccccc2C(=O)N1CCc1nn2c(-c3cccnc3)nnc2s1 do in these assays?
MbtI inh: 87*; PV pol inh: 100; MenB inh: 9; AID504770: -0.4

What do the screens show for `Oc1ccccc1C=Nc1ccc(N=Cc2ccccc2O)cc1`?
MbtI inh: 3; PV pol inh: 40; AID504770: 0.15

Results for O=C(Nc1ccccc1)c1nnn(Cc2ccccc2)c1NC(=O)C(F)(F)F ?
PV pol inh: 89*; MenB inh: -14; AID504770: -1.1

How did Cn1cccc1/C=C/C(=O)O do in these assays?
MbtI inh: 11; PV pol inh: 76*; MenB inh: -21; AID504770: -0.15

What do the screens show for `Cc1ccc(/C=C/C(=O)NCC2CCN(C(=O)/C=C/c3ccc(C)o3)CC2)o1`?
MbtI inh: 89*; PV pol inh: 99; MenB inh: -4; AID504770: -0.55

What do the screens show for `S=c1[nH]nc(SCc2ccccc2)s1`?
MbtI inh: 87*; PV pol inh: 98; MenB inh: -12; AID504770: -0.3

Results for CCN1CSC(=S)N(CC)C1 ?
MbtI inh: -6; PV pol inh: 101; MenB inh: -17; AID504770: -2.5*
